Consider eleven molecules from PubChem BioAssay (EPA / NIEHS).

Records with an inconclusive call do not appear. The source made the active and inactive calls. Rule for the calls, unless noted: active = hit-call score of the fitted dose curve at least 0.9, where 1 is the maximum; inactive = score below 0.9.

The target in assay [1] is Glucocorticoid receptor (Homo sapiens) (UniProt P04150). Kind of assay: ATG_GR_TRANS: Attagene TRANS-FACTORIAL HepG2 Assay for human Glucocorticoid Receptor (GR) (AID 2282978; active = hit-call score of the fitted dose curve at least 0.9, where 1 is the maximum;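 note: activators score as hits since higher reporter transcript over DMSO is fitted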). The following applies: HepG2 Attagene TRANS GR reporter, mRNA transcription. Put shortly:
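Measurement of GAL4-UAS-driven reporter mRNA in human HepG2 liver cells 24 h post-dosing, using RT-PCR with fluorescent labelling and capillary electrophoresis; the transfected constructs report exogenous NR-GAL4 chimera activity, fitted upward against DMSO.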

Assay [2] concerns the target Hepatocyte nuclear factor 4-alpha (Homo sapiens) (UniProt P41235). The assay is described as follows: ATG_HNF4a_TRANS: Attagene TRANS-FACTORIAL HepG2 Assay for human Hepatocyte Nuclear Factor 4 alpha (HNF4a) (AID 2282982; active = hit-call score of the fitted dose curve at least 0.9, where 1 is the maximum). Conditions: HepG2 HNF4a transactivation reporter, mRNA readout. Put shortly: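 Gain-of-signal mRNA induction, relative to DMSO vehicle, was read after 24 h compound treatment of HepG2 cells bearing transfected GAL4-UAS reporters. Detection used RT-PCR, 6-FAM primer extension and capillary electrophoresis.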

The nature of assay [3]: ATG_M_06_TRANS: Attagene TRANS-FACTORIAL HepG2 Assay for M06 Transcription Factor (Internal Marker) (AID 2282983; active = hit-call score of the fitted dose curve at least 0.9, where 1 is the maximum). The following applies: HepG2 Attagene TRANS M06 internal marker reporter. In short, it runs like this:
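Transfect HepG2 with MRTUs → dose compounds 24 h → isolate RNA, oligo(dT) RT → PCR with reporter primers → 6-FAM primer extension → HpaI digest → CE fragment analysis. Positive direction vs DMSO.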

Assay [4] addresses Transcriptional activator Myb (Homo sapiens) (UniProt P10242). Kind of assay: ATG_Myb_CIS: Attagene CIS-FACTORIAL HepG2 Assay for human Myeloblastosis (Myb) Proto-Oncogene Transcription Factor (AID 2282986). Conditions: HepG2 Attagene CIS-FACTORIAL Myb reporter transcription; actives raise or lower the signal. Put shortly: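 Fluorescence signals from capillary electrophoresis of RT-PCR-amplified reporter cDNA give the read-out. Cells: HepG2 transfected with multiple cis-regulated reporter units. Exposure lasts 24 hours; DMSO defines baseline for gain or loss of signal.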

The target of assay [5] is Nuclear respiratory factor 1 (Homo sapiens) (UniProt Q16656). Kind of assay: ATG_NRF1_CIS: Attagene CIS-FACTORIAL HepG2 Assay for human Nuclear Respiratory Factor 1 (NRF1) Orphan Gene (AID 2282987). Conditions: HepG2 NRF1 cis-element reporter, Attagene multiplex; actives raise or lower the signal. Put shortly:
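Transcriptional reporter readout, one component of a 52-endpoint multiplexed HepG2 panel. Exposure 24 h; mRNA detected via RT-PCR and fluorescent capillary electrophoresis; fitting in both directions against DMSO.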

Assay [6] is described as follows: ATG_NFI_CIS: Attagene CIS-FACTORIAL HepG2 Assay for human Nuclear Factor I (NFI) (AID 2282989). The following applies: HepG2 cis-regulatory reporter, NFI response element transcription; actives raise or lower the signal. Put shortly: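 Read-out: reporter mRNA via RT-PCR plus capillary electrophoresis with fluorescence detection. Transiently transfected HepG2 (endogenous TF activity on cis promoters), 24 h compound exposure; gain or loss of signal fitted against DMSO.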

Assay [7] has as its target Myc proto-oncogene protein (Homo sapiens) (UniProt P01106). Kind of assay: ATG_Myc_CIS: Attagene CIS-FACTORIAL HepG2 Assay for human Myelocytomatosis (Myc) Proto-Oncogene Transcription Factor (AID 2282990). Conditions: HepG2, Attagene cis-reporter transcription factor activity; actives raise or lower the signal. Put shortly: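 Read-out: fluorescent reporter mRNA fragments resolved by capillary electrophoresis after RT-PCR. Human HepG2 liver cells carried transfected cis-element reporter units and were dosed for 24 h. Gain or loss of signal fitted relative to DMSO baseline.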

Assay [8] in a line: ATG_NF_kB_CIS: Attagene CIS-FACTORIAL HepG2 Assay for human Nuclear Factor Kappa B (NF-kB) (AID 2282991). Conditions: HepG2 Attagene cis-factorial NF-kB reporter mRNA; actives raise or lower the signal. Put shortly: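 HepG2, transient multi-reporter transfection, cis promoter elements (endogenous TFs). 24 h exposure. Total RNA → RT → PCR → 6-FAM label → HpaI → CE. Gain/loss vs DMSO.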

Assay [9] is described as follows: ATG_NRF2_ARE_CIS: Attagene CIS-FACTORIAL HepG2 Assay for human Nuclear Factor Erythroid 2 Related Factor 2 (NFR2) response to Antioxidant Response Elements (ARE) (AID 2282992).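 For AC50: reporter mRNA level measured by RT-PCR and capillary electrophoresis fluorescence.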 Conditions: HepG2 Attagene ARE/NRF2 reporter, transcription factor activity; actives raise or lower the signal. Put shortly:
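Multiplexed reporter mRNA profiling in HepG2 after a 24 h chemical exposure. Curves fitted in both directions relative to DMSO negative control.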

A short description of assay [10]: ATG_Oct_MLP_CIS: Attagene CIS-FACTORIAL HepG2 Assay for human Octamer-Binding Transcription Factor (Oct) (AID 2282993). Conditions: HepG2 Attagene cis-factorial Oct reporter, mRNA; actives raise or lower the signal. In short, it runs like this: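 Read-out: reporter mRNA via RT-PCR plus capillary electrophoresis of 6-FAM-labelled fragments. Transiently transfected HepG2, 24 h exposure, endogenous TF activity on cis elements. Gain or loss of signal fitted relative to DMSO.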

Assay [11] deals with Oxysterols receptor LXR-alpha (Homo sapiens) (UniProt Q13133). Kind of assay: ATG_LXRa_TRANS: Attagene TRANS-FACTORIAL HepG2 Assay for human Liver X Receptor alpha (LXRa) (AID 2282980; active = hit-call score of the fitted dose curve at least 0.9, where 1 is the maximum). The following applies: HepG2 Attagene TRANS reporter, LXRa transactivation. Put shortly:
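Transfect HepG2 with GAL4-UAS multiplex reporter constructs (TRANS format, chimeric receptor-GAL4); treat 24 h; extract RNA, reverse-transcribe, PCR-amplify, FAM-label, HpaI-digest; resolve fragments by capillary electrophoresis. Upward response vs DMSO.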

Assay [12] has as its target Oxysterols receptor LXR-beta (Homo sapiens) (UniProt P55055). The assay is described as follows: ATG_LXRb_TRANS: Attagene TRANS-FACTORIAL HepG2 Assay for human Liver X Receptor beta (LXRb) (AID 2282981; active = hit-call score of the fitted dose curve at least 0.9, where 1 is the maximum). The following applies: HepG2 Attagene TRANS GAL4-LXRb reporter, mRNA. In short, it runs like this:
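Gain-of-signal mRNA reporter endpoint, DMSO as negative control. Transiently transfected HepG2 cells carrying the NR-Gal4 chimera and GAL4-UAS reporter units were treated 24 h; transcripts quantified by RT-PCR and capillary electrophoresis fluorescence.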

Assay [13] addresses Cellular tumor antigen p53 (Homo sapiens) (UniProt P04637). The assay is described as follows: ATG_p53_CIS: Attagene CIS-FACTORIAL HepG2 Assay for human p53 Transcription Factor (AID 2282994). Conditions: HepG2 p53 cis-element reporter, Attagene mRNA; actives raise or lower the signal. In short, it runs like this: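 Multiplexed reporter mRNA assay in human HepG2 liver cells; cis-regulated units report endogenous factor activity. Values come from bidirectional curve fitting against DMSO negative control after 24 h treatment.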

Assay [14] deals with Nuclear receptor subfamily 4 group A member 2 (Homo sapiens) (UniProt P43354). Kind of assay: ATG_NURR1_TRANS: Attagene TRANS-FACTORIAL HepG2 Assay for human Nuclear Receptor Related Protein 1 (NURR1) (AID 2282985; active = hit-call score of the fitted dose curve at least 0.9, where 1 is the maximum). Conditions: HepG2 Attagene TRANS reporter, mRNA readout. In short, it runs like this:
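HepG2 / transient MRTU transfection / 24 h compound exposure / RT-PCR + CE fluorescence of reporter mRNA / gain-of-signal vs DMSO.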

Assay [15] addresses Bile acid receptor (Homo sapiens) (UniProt Q96RI1). Kind of assay: ATG_FXR_TRANS: Attagene TRANS-FACTORIAL HepG2 Assay for Farnesoid X Receptor (FXR) (AID 2282979; active = hit-call score of the fitted dose curve at least 0.9, where 1 is the maximum;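 note: hits raise reporter mRNA above DMSO so AC50 marks FXR activation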). The following applies: HepG2 Attagene TRANS FXR-GAL4 reporter transcription. Put shortly:
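Transient transfection of HepG2 with multiplexed GAL4-UAS reporter units; exogenous FXR-GAL4 chimera. Dose 24 h → TriZol RNA → oligo(dT) RT → PCR, 6-FAM primer extension, HpaI cut → CE. Gain vs DMSO.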

Assay [16] is described as follows: ATG_M_32_TRANS: Attagene TRANS-FACTORIAL HepG2 Assay for M32 Transcription Factor (Internal Marker) (AID 2282984; active = hit-call score of the fitted dose curve at least 0.9, where 1 is the maximum;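 note: transcript level of a background control reporter unit measured by RT-PCR and capillary electrophoresis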). Conditions: HepG2 Attagene TRANS M32 internal marker reporter. In short, it runs like this: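 Capillary electrophoresis of 6-FAM-labelled reporter fragments gives the signal; data fitted for gain over DMSO negative control. Source: HepG2 cells bearing transient multiple reporter transcription units, 24 h exposure.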

The nature of assay [17]: BSK_3C_TissueFactor: BioMAP Diversity Plus: 3C Assay for Tissue Factor Biomarker Activity (AID 2282997). Conditions: BioMAP 3C HUVEC, tissue factor biomarker readout; actives raise or lower the signal. Put shortly:
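ELISA read-out of Tissue Factor levels on human umbilical vein endothelium collected 24 h after chemical dosing. Gain or loss of signal was fitted relative to DMSO.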

Assay [18] can be described thus: BSK_3C_uPAR: BioMAP Diversity Plus: 3C Assay for Urokinase-type plasminogen activator receptor (uPAR) Biomarker Activity (AID 2282998). Conditions: BioMAP 3C HUVEC, uPAR biomarker ELISA; actives raise or lower the signal. Put shortly:
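HUVEC primary cells; 24 h post-dose; uPAR by ELISA; gain or loss of signal fitted bidirectionally vs DMSO baseline.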
In general terms: An ELISA detects its analyte on a solid surface through an enzyme-linked reagent.

A short description of assay [19]: BSK_3C_VCAM1: BioMAP Diversity Plus: 3C Assay for Vascular cell adhesion molecule 1 (VCAM1) Biomarker Activity (AID 2282999). Conditions: BioMAP 3C HUVEC, VCAM1 ELISA, cytokine-stimulated; actives raise or lower the signal. In short, it runs like this:
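Human umbilical vein endothelial cells (3C system), biomarker read by ELISA 24 h after dosing; bidirectional fit against DMSO baseline. Cytotoxicity tracked by SRB total-protein staining in parallel cultures at biomarker time.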

Oxysterols receptor LXR-alpha (Homo sapiens), sequence (Q13133 whole entry, looked up, the tested form may be a part): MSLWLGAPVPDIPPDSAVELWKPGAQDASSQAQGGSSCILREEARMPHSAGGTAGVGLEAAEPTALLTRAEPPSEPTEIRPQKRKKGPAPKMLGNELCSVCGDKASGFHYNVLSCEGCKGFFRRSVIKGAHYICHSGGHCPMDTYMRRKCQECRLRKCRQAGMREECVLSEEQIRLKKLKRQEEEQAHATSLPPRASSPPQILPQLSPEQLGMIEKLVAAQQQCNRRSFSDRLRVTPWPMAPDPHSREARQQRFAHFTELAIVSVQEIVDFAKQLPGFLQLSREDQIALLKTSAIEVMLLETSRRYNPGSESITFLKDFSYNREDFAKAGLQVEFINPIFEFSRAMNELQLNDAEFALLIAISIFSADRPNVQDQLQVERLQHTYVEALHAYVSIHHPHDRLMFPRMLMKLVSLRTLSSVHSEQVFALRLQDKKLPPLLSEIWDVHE
Glucocorticoid receptor (Homo sapiens), sequence (P04150 whole entry, looked up, the tested form may be a part): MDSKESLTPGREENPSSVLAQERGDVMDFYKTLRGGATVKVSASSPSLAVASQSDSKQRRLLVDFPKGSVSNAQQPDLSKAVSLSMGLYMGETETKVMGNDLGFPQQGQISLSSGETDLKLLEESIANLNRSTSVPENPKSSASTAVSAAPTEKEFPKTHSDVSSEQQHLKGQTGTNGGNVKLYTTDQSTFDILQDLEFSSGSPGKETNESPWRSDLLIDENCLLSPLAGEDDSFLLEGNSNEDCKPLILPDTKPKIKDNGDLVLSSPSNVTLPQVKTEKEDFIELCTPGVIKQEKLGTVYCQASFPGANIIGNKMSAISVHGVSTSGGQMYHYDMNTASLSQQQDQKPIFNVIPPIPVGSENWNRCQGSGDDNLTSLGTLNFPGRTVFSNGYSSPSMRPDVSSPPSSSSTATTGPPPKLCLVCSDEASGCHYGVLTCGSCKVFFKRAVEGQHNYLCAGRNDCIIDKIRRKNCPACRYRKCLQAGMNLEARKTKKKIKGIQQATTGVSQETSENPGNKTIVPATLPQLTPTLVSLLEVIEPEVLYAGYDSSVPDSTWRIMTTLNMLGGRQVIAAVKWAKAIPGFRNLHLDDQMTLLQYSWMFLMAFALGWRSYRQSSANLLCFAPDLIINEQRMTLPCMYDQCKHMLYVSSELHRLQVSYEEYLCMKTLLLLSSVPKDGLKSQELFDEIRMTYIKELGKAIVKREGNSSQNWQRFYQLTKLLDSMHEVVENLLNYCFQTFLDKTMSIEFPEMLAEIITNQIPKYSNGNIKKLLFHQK
Oxysterols receptor LXR-beta (Homo sapiens), sequence (P55055 whole entry, looked up, the tested form may be a part): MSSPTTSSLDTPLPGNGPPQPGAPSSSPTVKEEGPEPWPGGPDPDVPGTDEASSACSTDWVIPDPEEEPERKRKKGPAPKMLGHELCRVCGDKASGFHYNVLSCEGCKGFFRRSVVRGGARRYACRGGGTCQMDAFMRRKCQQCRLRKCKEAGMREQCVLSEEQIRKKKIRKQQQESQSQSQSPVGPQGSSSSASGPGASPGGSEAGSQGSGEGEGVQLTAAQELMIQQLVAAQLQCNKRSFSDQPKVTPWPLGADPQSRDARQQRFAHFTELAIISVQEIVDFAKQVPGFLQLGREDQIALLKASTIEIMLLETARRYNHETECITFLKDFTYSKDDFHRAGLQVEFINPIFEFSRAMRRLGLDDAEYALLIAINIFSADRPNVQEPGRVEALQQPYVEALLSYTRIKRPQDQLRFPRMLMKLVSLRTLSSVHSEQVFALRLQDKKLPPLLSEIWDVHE
Nuclear receptor subfamily 4 group A member 2 (Homo sapiens), sequence (P43354 whole entry, looked up): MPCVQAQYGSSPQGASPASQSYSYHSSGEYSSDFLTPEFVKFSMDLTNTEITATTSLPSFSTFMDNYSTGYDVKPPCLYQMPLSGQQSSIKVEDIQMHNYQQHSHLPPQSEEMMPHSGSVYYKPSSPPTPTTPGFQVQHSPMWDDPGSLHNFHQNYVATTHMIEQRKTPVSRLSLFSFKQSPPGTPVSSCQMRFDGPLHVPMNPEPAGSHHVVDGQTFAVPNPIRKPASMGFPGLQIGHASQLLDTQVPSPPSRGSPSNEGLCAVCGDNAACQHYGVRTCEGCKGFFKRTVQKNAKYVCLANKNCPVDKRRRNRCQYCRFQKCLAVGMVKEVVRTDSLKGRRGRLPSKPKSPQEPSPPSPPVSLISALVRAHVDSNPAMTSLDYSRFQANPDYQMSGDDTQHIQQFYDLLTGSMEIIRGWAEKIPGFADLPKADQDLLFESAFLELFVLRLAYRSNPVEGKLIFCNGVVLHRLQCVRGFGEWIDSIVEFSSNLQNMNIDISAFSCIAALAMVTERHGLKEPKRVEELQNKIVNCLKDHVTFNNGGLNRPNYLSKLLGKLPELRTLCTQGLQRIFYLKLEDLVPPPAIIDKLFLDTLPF
Transcriptional activator Myb (Homo sapiens), sequence (P10242 whole entry, looked up): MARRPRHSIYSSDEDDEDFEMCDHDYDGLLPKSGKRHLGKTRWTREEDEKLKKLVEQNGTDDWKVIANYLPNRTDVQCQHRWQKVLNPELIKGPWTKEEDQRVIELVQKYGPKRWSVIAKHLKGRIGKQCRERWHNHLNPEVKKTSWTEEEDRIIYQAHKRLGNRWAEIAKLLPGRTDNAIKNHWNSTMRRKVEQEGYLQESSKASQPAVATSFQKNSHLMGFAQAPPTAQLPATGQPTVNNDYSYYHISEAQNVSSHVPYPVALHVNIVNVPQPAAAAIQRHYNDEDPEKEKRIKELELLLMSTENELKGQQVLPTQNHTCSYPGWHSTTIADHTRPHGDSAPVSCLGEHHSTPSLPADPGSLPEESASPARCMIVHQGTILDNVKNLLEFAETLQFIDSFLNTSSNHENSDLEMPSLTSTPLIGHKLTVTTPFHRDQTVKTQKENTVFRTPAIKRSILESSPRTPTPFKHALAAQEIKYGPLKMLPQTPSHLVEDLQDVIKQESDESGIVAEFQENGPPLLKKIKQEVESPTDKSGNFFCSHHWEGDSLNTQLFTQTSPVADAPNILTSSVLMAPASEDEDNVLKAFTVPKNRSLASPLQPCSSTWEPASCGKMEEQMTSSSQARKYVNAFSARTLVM
Cellular tumor antigen p53 (Homo sapiens), sequence (P04637 whole entry, looked up): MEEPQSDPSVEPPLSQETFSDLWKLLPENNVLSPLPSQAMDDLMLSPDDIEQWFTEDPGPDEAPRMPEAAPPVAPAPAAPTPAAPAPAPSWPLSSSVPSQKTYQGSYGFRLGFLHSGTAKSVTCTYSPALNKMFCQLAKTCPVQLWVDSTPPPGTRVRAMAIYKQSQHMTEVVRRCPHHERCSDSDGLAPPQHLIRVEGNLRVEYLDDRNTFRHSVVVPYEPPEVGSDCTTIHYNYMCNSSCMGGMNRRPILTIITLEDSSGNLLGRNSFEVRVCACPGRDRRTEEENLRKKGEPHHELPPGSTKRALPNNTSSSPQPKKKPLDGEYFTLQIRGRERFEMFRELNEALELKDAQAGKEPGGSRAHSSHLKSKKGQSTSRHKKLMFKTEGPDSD
Myc proto-oncogene protein (Homo sapiens), sequence (P01106 whole entry, looked up, the tested form may be a part): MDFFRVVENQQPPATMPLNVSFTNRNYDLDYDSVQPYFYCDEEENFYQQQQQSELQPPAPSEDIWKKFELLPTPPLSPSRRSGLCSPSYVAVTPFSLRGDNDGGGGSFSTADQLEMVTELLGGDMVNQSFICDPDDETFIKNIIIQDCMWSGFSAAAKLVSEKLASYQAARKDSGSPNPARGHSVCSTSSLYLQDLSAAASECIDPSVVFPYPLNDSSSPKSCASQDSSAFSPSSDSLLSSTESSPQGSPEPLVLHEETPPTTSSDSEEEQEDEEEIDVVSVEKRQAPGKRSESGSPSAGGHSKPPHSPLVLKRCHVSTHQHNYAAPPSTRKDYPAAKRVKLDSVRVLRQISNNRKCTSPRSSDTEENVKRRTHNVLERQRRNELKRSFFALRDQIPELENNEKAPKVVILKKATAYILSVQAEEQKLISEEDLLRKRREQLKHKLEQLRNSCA
Nuclear respiratory factor 1 (Homo sapiens), sequence (Q16656 whole entry, looked up): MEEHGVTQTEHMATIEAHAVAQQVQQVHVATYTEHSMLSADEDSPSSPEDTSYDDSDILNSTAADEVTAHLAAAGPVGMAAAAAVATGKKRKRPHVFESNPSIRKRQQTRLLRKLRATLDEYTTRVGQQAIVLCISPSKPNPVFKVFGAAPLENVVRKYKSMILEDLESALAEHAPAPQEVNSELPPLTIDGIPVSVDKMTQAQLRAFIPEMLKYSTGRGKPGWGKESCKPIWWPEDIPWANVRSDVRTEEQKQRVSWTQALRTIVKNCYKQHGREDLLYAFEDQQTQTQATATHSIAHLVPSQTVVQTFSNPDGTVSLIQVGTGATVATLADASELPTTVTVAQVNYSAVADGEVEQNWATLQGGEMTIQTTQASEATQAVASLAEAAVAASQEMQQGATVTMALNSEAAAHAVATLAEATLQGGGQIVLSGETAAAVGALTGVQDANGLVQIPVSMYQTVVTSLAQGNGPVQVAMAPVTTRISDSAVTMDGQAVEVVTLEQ
Hepatocyte nuclear factor 4-alpha (Homo sapiens), sequence (P41235 whole entry, looked up, the tested form may be a part): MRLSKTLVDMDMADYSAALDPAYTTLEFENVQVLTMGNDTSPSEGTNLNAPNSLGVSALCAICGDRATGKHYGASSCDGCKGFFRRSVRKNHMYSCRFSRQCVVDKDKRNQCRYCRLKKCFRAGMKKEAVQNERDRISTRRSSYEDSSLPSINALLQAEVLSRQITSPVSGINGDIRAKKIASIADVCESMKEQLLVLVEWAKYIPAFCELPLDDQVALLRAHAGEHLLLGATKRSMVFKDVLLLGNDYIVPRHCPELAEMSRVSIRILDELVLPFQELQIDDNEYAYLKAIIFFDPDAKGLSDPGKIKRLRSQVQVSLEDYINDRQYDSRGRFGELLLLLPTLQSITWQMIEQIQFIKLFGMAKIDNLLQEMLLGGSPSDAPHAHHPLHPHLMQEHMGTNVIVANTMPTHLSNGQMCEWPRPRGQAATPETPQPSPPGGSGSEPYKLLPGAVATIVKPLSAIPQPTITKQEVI

As for `CCC(=O)OC/C=C(\C)CCC=C(C)C`, the molecule was called inactive in assay [1], in assay [2], in [3], in assay [4], in assay [5] and in assay [6]. Also, the molecule was called inactive in assay [7], in [8], in assay [9] and in assay [10].

In the case of `[Cl][Dy]([Cl])[Cl]`, the call in [11], in [12], in assay [2], in assay [4], in [5] and in assay [6] was inactive. Also, the molecule was classed as inactive in [7], in [8], in [9], in [10] and in [13].

`CCCCCCCCOC(C)=O`: the outcome in assay [11], in [12], in [2], in [3], in assay [14] and in assay [4] was inactive. Moreover, the call in assay [5], in assay [7], in assay [8], in [9], in [10] and in [13] was inactive.

Usually AC50 stands for the midpoint of the concentration-response curve, whichever way the signal moves. `Nc1cc([N+](=O)[O-])ccc1C(=O)O`: the outcome in assay [11], in assay [12], in assay [2], in assay [14], in [4] and in assay [5] was inactive. Further, the molecule was classed as inactive in assay [7], in assay [10] and in assay [13]. For the same molecule, the AC50 in assay [9] was 51.8 µM (active).

As to `CCC(=O)OC(C)(C)C1CC=C(C)CC1` (stereo not drawn), the call in assay [15], in assay [12], in [2], in assay [16], in assay [14] and in assay [4] was inactive. Moreover, the molecule was classed as inactive in assay [5], in assay [6], in assay [7], in assay [10] and in [13]. Moreover, the concentration at half-maximal activity (AC50) in [9] is 127 µM (active).

Turning to `NC(=O)NC(N)=O`, the call in assay [11], in assay [12], in assay [2], in [3], in assay [16] and in assay [14] was inactive. The call in [4], in [5], in [6], in assay [7], in [9] and in [10] was inactive. Moreover, the call in assay [13] was inactive.

As to `C=C(C)C(=O)OCCC(C)OC(=O)C(=C)C` (stereo not drawn), the outcome in assay [1], in [2], in [16], in [4], in assay [5] and in assay [6] was inactive. Further, the molecule was called inactive in [7], in assay [9] and in assay [10].

In the case of `C1=COCCC1`, the molecule was classed as inactive in [1], in assay [3], in assay [16], in [14], in assay [4] and in assay [5]. Moreover, the outcome in assay [7], in [9], in assay [10] and in assay [13] was inactive.

As to `OCCN1CCOCC1`, the call in assay [11], in assay [12], in assay [2], in assay [3], in assay [16] and in [14] was inactive. Moreover, the molecule was called inactive in assay [4], in [5], in assay [6], in assay [7], in assay [8] and in assay [9]. The result in assay [10], in assay [17], in assay [18] and in [19] was inactive.

`CCCCOCC(C)OCC(C)O` (stereo not drawn): the result in assay [11], in [12], in assay [2], in assay [16], in assay [4] and in assay [5] was inactive. The outcome in assay [6], in assay [7], in assay [9] and in assay [10] was inactive.

As to `Cc1ccc(C(C)(C)O)cc1`, the result in assay [1], in assay [3], in assay [4], in assay [5], in assay [6] and in assay [7] was inactive. The call in assay [8], in [9], in assay [10] and in [13] was inactive.
